In all, about 33,000 sequences were measured (“E-score (-0.5 to 0.5)”: median about -0.04, highest 2% from about 0.36 on). The sample as a whole holds a higher share of the highest values than the screen did.

The record followed here is the supplement of paper PMC3334620.

The target in the assay is T1, Hmlalpha2 (UniProt P0CY09).
T1 sequence: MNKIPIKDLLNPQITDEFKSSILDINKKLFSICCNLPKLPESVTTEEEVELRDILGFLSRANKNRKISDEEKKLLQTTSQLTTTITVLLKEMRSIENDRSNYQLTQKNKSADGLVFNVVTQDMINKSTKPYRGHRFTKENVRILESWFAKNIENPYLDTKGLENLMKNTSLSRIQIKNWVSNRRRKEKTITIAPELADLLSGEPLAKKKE
Kind of assay: PBM E-score (8-mer binding enrichment) (E-score (-0.5 to 0.5)); higher = stronger / more preferred TF binding. Particulars: protein concentration: 200 nM; construct: GST-full length. On the procedure:
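Universal 'all 10-mer' protein binding microarrays (Agilent AMADID 015681) probed with GST-tagged S. cerevisiae TFs (full-length or DBD) made by in vitro transcription/translation (PURExpress), about 100-200 nM. Bound TF was detected with fluorescent anti-GST. Each ungapped 8-mer (which stands for itself and its reverse complement) is scored by the PBM enrichment score (E-score), a modified Wilcoxon-Mann-Whitney statistic from -0.5 to +0.5, computed with the Universal PBM Analysis Suite. Scale: above 0.35 generally sequence-specific binding.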
With AAGGCTTC, the “PBM E-score” value stood at -0.116. As for AACACGGT, the figure is 0.402; as for GCCATGGA, -0.178. On to CCCACCAC, for which the “PBM E-score” value amounted to -0.191. With CTGTAAAC, the “PBM E-score” value stood at 0.31. Regarding ACTTGTTA, the “PBM E-score” value was determined as 0.259. As for AGCACCCA, the figure is -0.176; as for ATTAACAA, 0.415; as for AACATGGT, 0.384. As for GCTTAACA, the figure is 0.378; as for AACACGAG, 0.377. As for ATAACAAG, the figure is 0.352; as for TCCGCGGA, -0.0621. AGCAACAC: the “PBM E-score” value turned out to be 0.26. ACTGTAAT: the “PBM E-score” value was determined as 0.251.

On to ATTGTGTG, for which the “PBM E-score” value worked out at 0.112.

As to TGTAAAAA, the “PBM E-score” value was 0.444. As for AAACGTGG, the “PBM E-score” value is -0.0689. In the case of CCAGGTAC it was -0.122; in that of GTTCTAGA, -0.00839.

As to ATAAAGAA, the “PBM E-score” value is 0.0809.

With AGCTGCAG, the “PBM E-score” value turned out to be -0.168. On to CGTGTCAA, for which the “PBM E-score” value was 0.438. Turning to CTCCATCC, the “PBM E-score” value stood at -0.1.

On to CGTGCCTC, for which the “PBM E-score” value was -0.119. With ACACGGAG, the “PBM E-score” value was 0.315. As for CTGTTTTC, the figure is 0.036.

Consider ATACATCC, for which the “PBM E-score” value is 0.308.

Regarding CATGTCAA, the “PBM E-score” value was 0.44. Take GTACAACA: the “PBM E-score” value is 0.395. As for GTGTACTA, the “PBM E-score” value is 0.311. As for TTACACAA, the “PBM E-score” value came to 0.478.

On to CAGTGTAG, for which the “PBM E-score” value was 0.243.

Take TAAGCAGA: the “PBM E-score” value is 0.00375. As for GGGTAAAC, the “PBM E-score” value is 0.0624.

As for CACGTGTC, the “PBM E-score” value is 0.25. In the case of ACACGTCA it was 0.317; in that of CTGCGCGC, -0.00351.

Regarding CCCCCCGG, the “PBM E-score” value is -0.366. For CACAGAGA, the “PBM E-score” value was found to be 0.0962.

On to CGTGTTCC, for which the “PBM E-score” value was 0.2. For GTCATGTA, the “PBM E-score” value came out at 0.442. Consider CTGATGTA, for which the “PBM E-score” value is 0.233. In the case of GATATACA it was 0.339. As for TATACATA, the figure is 0.445; as for ATGAGGTA, 0.136; as for AGCGTGTG, 0.249. For the sequence GTGTTAAA, the “PBM E-score” value worked out at 0.462. Take ACTGCCTC: the “PBM E-score” value is -0.0994. As for CCGCTCCC, the figure is -0.362; as for ACACGGAA, 0.376; as for GTCGTGTA, 0.464. In the case of TGTTAAAA it was 0.43. As for GTTATAGA, the figure is 0.368. Regarding AGCATGTG, the “PBM E-score” value was 0.22.

Take CTCTACAA: the “PBM E-score” value was 0.277.

As to ACACACAA, the “PBM E-score” value stood at 0.313.

On to ATCGTGTC, for which the “PBM E-score” value worked out at 0.358. In the case of AGTACACA it was 0.387; in that of CACTTACA, 0.281. On to GTGTCAAA, for which the “PBM E-score” value was 0.382.

For ATCTACAG, the “PBM E-score” value was 0.151. With CCACTACA, the “PBM E-score” value was 0.212. In the case of CCTCTCAC, the “PBM E-score” value is -0.127. As for GTGTAGTA, the figure is 0.323; as for AAGCTACA, 0.158; as for AAGGGATC, -0.156. Turning to AACATGCA, the “PBM E-score” value is 0.417. As for CGCTCTGA, the “PBM E-score” value came out at -0.135. In the case of GTACTACA it was 0.369; in that of AAAACACG, 0.426; in that of ATACAGAA, 0.199. As for CCAATGCG, the figure is -0.181. As for ACCAATTA, the figure is 0.195; as for GACACAGA, -0.00939; as for CCTTGCCC, -0.198. CTGTATTA: the “PBM E-score” value was 0.191.

For the sequence CTGTGTTC, the “PBM E-score” value was 0.304. On to TACAACAA, for which the “PBM E-score” value is 0.343. In the case of AGTGTACA it was 0.301; in that of ACAACTCA, 0.194; in that of ATAGTGGC, -0.192. In the case of GAGTTAAC it was 0.234; in that of AAATTACT, 0.209; in that of AGTTTACA, 0.405. In the case of ACCAGGAC, the “PBM E-score” value was 0.0306.

As for CTGTAGAA, the “PBM E-score” value was 0.161. Turning to CCCTTAAA, the “PBM E-score” value amounted to -0.0696. For the sequence AGCATCCC, the “PBM E-score” value was determined as -0.348. ATACACCA: the “PBM E-score” value amounted to 0.215. In the case of GACCCAGA it was -0.168; in that of AATGCCCA, 0.0243. As for GCGATTAC, the figure is 0.275; as for AGAGTGCC, -0.257; as for AGTGTGTC, 0.174.

Regarding ATGTTACC, the “PBM E-score” value was 0.317.

For the sequence ACACGCAA, the “PBM E-score” value is 0.35. As to ACATGTCC, the “PBM E-score” value is 0.351.

Regarding AGTAGATG, the “PBM E-score” value was 0.136. As to ATCAACAA, the “PBM E-score” value was 0.306.

For the sequence GCGTAAGA, the “PBM E-score” value was 0.249.

For the sequence AACACGGG, the “PBM E-score” value is 0.387. In the case of ACGTAAGA it was 0.29.

As for GAATTAGC, the “PBM E-score” value is -0.0766. In the case of ACACATGG it was 0.21; in that of GTATTAAA, 0.307; in that of TGTTTTAA, 0.382. With GATGTACC, the “PBM E-score” value is 0.135.

As to ATGTTTTC, the “PBM E-score” value was 0.421.

Turning to GCCTGCCA, the “PBM E-score” value worked out at -0.0217. In the case of ATACATCG it was 0.299; in that of GCCATTTA, 0.00861. On to CTTTACAA, for which the “PBM E-score” value was found to be 0.38. In the case of AACTGCAC it was 0.0702.
